PLK1 PBD inh – qHTS for Inhibitors of PLK1-PDB (polo-like kinase 1 - polo-box domain): Primary Screen. 2.8% of 360,000 active. Serine/threonine-protein kinase PLK1 (Homo sapiens), P53350. AID 720504, 2013. Potency, µM, without a hit: max response, negative = inhibition, usual class: inhibitors. Plk1 PBD binding of FITC phosphopeptide, fluorescence polarization; note: potency is the fitted concentration of half-maximal effect; series mostly up to about 57 µM; % is set by controls: 0 for no effect and ±100 for the full control effect; nearly all actives have a fitted effect of over 65% in size
PI5P4Ka inh – qHTS for Inhibitors of phosphatidylinositol 5-phosphate 4-kinase (PI5P4K). AID 652105, 2013. PI5P4Kalpha enzyme, ADP-Glo luminescence, 60 min; hits give low values. max response, %. Phosphatidylinositol 5-phosphate 4-kinase type-2 alpha (Homo sapiens), P48426. 1.2% of 330,000 active; active = max response of -50% or lower; inconclusive = between -30% and -50%; inactive = -30% or higher; note: value at the top dose of about 77 µM; % is set by controls: 0 for no effect and ±100 for the full control effect
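ADP-Glo luminescence end-point after a 60 min room-temperature kinase reaction. PI5P4Kalpha and substrate in HEPES pH 7.4 buffer with EGTA, 0.1% CHAPS and 5% DMSO; ATP at 5 microM final.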
HP1b binding inh – HTS for Inhibitors of HP1-beta Chromodomain Interactions with Methylated Histone Tails; Chromobox protein homolog 1 (Homo sapiens), P83916; AlphaScreen HP1-beta / biotin-H3K9me3 peptide binding; 0.56% of 390,000 active; Potency, µM (top dose mostly 114 µM), without a hit: at the top dose activity change, negative = inhibition, hits mostly inhibitors; AID 540317, 2011; note: potency is the fitted concentration of half-maximal effect; nearly all actives have a fitted effect of over 70% in size
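Compound inhibition of the preformed complex between 50 nM HP1-beta and 50 nM biotinylated H3K9me3 peptide was read by AlphaScreen. Buffer was PBS pH 7.4 with 0.01% Tween-20. Incubations ran 30 min at room temperature, with 10 ug/mL donor/acceptor beads.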
JMJD2A Tudor – qHTS Assay for Inhibitors of JMJD2A-Tudor Domain; Potency, µM (top dose mostly 114 µM), inactives show top-dose activity change, negative = inhibition, hits mostly inhibitors; AlphaScreen JMJD2A-Tudor / H3K4me3 peptide binding; 4.4% of 390,000 active; note: potency is the fitted concentration of half-maximal effect; % is set by controls: 0 for no effect and ±100 for the full control effect; nearly all actives have a fitted effect of over 50% in size
Target sequence (O75164 whole entry, looked up, the tested form may be a part): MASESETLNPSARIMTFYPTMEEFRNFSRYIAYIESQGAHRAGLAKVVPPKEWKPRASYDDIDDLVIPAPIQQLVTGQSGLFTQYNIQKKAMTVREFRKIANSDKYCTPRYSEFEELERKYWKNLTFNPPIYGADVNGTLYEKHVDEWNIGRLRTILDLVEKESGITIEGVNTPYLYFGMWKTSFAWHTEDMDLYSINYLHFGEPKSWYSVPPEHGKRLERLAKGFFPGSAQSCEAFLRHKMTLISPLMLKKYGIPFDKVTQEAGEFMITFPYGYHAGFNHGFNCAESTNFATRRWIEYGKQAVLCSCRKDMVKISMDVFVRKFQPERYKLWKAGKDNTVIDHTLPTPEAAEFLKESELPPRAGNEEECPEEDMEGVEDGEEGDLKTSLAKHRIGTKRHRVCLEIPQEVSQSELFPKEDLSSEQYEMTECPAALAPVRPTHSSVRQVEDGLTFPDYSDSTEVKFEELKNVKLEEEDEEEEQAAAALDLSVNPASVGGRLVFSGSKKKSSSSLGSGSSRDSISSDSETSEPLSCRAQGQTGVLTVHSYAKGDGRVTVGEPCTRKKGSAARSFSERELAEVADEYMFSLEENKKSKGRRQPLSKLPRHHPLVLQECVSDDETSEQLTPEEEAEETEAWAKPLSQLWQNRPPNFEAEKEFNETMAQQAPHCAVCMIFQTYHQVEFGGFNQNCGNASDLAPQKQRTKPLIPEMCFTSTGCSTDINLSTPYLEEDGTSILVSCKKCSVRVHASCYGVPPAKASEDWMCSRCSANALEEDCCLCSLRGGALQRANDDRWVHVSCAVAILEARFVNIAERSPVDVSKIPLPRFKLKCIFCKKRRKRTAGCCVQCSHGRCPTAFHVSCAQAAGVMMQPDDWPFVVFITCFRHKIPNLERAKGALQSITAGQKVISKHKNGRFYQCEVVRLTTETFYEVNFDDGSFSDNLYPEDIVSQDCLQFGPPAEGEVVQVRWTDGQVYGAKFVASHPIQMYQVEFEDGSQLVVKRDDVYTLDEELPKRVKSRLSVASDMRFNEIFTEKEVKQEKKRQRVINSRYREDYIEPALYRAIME
G9a inh – qHTS Assay for Inhibitors of Histone Lysine Methyltransferase G9a | G9a H3K9 monomethylation, AlphaScreen, 2 h | Potency, µM (series often up to 102 µM), for the others: top-dose activity, negative = inhibition, most hits filed as inhibitors | 8.8% of 350,000 active | AID 504332, 2011; note: potency is the fitted concentration of half-maximal effect; % is set by controls: 0 for no effect and ±100 for the full control effect; nearly all actives have a fitted effect of over 75% in size
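AlphaScreen read-out: biotin-H3K9 peptide (500 nM) methylation by 20 nM enzyme with 20 uM SAM, 2 h at room temperature after 15 min compound preincubation; anti-monomethyl H3K9 antibody plus donor/acceptor beads, 10 min dark.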
BAZ2B block – qHTS Assay for Inhibitors of BAZ2B. AlphaScreen BAZ2B-H3K14Ac peptide displacement. 4.4% of 360,000 active. Potency, µM (doses to about 114 µM), inactives show at the top dose activity change, negative = inhibition, actives largely listed as inhibitors; note: potency is the fitted concentration of half-maximal effect; % is set by controls: 0 for no effect and ±100 for the full control effect; nearly all actives have a fitted effect of over 60% in size
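AlphaScreen luminescence quantifies BAZ2B engagement of H3K14Ac peptide; the protein and biotinylated peptide are both at 50 nM final, buffer PBS pH 7.4 with 0.01% Tween-20, all steps at room temperature.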
An asterisk follows results filed as active; ? = inconclusive; . = not tested or not shown; [ ] = remark or other dose. Sampled rows, rich in hits. Any-hit rate of the full collection: about 12%. Unless noted, calls come from the whole dose curve; as a rule, active = well fitted curve in the direction sought with a large enough effect; inconclusive = small, poorly fitted or top-dose-only effect, or another doubt; inactive = no such curve, though single readings can be large; an effect the other way counts as inactive or inconclusive.

SMILES	PLK1 PBD inh	PI5P4Ka inh	HP1b binding inh	JMJD2A Tudor	G9a inh	BAZ2B block
Cc1ccc2c(c1)c1c3n2CCN(CC#N)C3CCC1 (stereo not drawn)	-7.6%	7.4	29.3%	-21.2%	6.2%[59 µM]	?
COc1ccc(N2CCN(C(=O)CCS(=O)(=O)c3ccc4c(c3)NC(=O)CO4)CC2)cc1	23.8µM*	0.2	-11.7%	?	?	-29.3%
Cc1cccc(NC(=O)C(Cc2ccccc2)N2Cc3ccccc3C2=O)c1C (stereo not drawn)	.	.	36.7%	-14.5%	-24.3%[59 µM]	-11.1%
Cc1ccc(NS(=O)(=O)c2cc3c(cc2/C=C/c2ccccc2)NC(=O)CO3)cc1C	.	.	.	-8.8%	.	.
Cc1ccc(S(=O)(=O)Nc2ccc(N3CCOCC3)cc2)cc1C	-12.5%	0.0	-11.4%	?	44.7µM*	-22.4%
COC(=O)c1c(-c2cccs2)csc1NC(=O)c1ccc(C)cc1	.	.	-23.4%	-28.1%	?	?
COc1ccc(C(=S)N2CCN(c3cccc(Cl)c3)CC2)c(OC)c1	11.9µM*	-4.6	?	?	10µM*	?
O=C(CN1C(=O)NC2(CCCCC2)C1=O)Nc1cc(C(F)(F)F)ccc1N1CCCCC1	-0.6%	-6.2	24.1%	-9.0%	-5.0%[0.501 µM]	-5.1%
C[C@](N)(Cc1ccc(O)cc1)C(=O)O	.	.	.	.	-0.2%[59 µM]	.
O=C(N/N=C/c1ccccc1O)c1cccc2ccccc12	-8.9%	5.6	36.9%	-9.6%	.	5.8%
CSc1ccc(NC(=O)CSc2nc3[nH]c(=O)cc(O)c3s2)cc1	?	-87.9*	20.3%	-32.9%	-41.0%[12.7 µM]	3.6%
Cc1cc(C(=O)O)ccc1[C@H](N)C(=O)O	.	.	.	.	27.7%[59 µM]	.
CC(C)Cn1cnc2c1c(=O)n(CC(=O)NC(=O)NC(C)(C)C)c(=O)n2Cc1ccccc1	-15.2%	-0.8	1.9%	-19.0%	-6.0%	-1.9%
NC(=O)CC(NC(=O)c1cccc(Br)c1)c1ccc(N2CCC(N3CCCCC3)CC2)c([N+](=O)[O-])c1 (stereo not drawn)	3.0%	-1.2	34.3%	-3.4%	44.7µM*	-37.2%
O=C(C1CCN(Cc2ccccc2)CC1)N1CCN(C/C=C/c2ccccc2)CC1	-2.3%	0.2	?	?	14.1µM*	?
CC(=O)C1=C(O)C(=O)N(c2ccc(C)cc2)C1c1ccc([N+](=O)[O-])cc1 (stereo not drawn)	26.7µM*	0.3	?	?	-15.6%[59 µM]	?
Nc1csnc1C(=O)O	-2.4%	-9.1	14.2%	20µM*	31.6µM*	?
c1ccc(-c2nnc(-c3ccco3)n2-c2ccccc2)cc1	0.1%	.	7.0%	-28.7%	-39.0%[59 µM]	-6.9%
CNC(=O)CSc1nc2sccc2c(=O)n1-c1ccccc1	-7.1%	?	11.5%	-25.3%	19.7%	-1.8%
CCc1nnc(NS(=O)(=O)c2ccc(NC(=O)/C=C/c3ccc(OC)cc3OC)cc2)s1	?	?	-3.2%	?	14.8%[59 µM]	56.2µM*
CC1N(C)c2cc(NC(=O)c3ccco3)ccc2C1(C)C (stereo not drawn)	-8.4%	.	-11.3%	?	?	50.1µM*
c1ccc(-c2ccc3[nH]ccc3c2)cc1	-13.7%	18.8	23.0%	-5.0%	-3.6%[0.501 µM]	14.4%
CC(=O)c1ccc(-c2ccc(C(=O)NCC3CCCO3)o2)cc1 (stereo not drawn)	-15.2%	-7.0	33.7%	-15.2%	79.4µM*	3.5%
Cc1ccc(/C=C2\SC(=S)N(/N=C/c3cc([N+](=O)[O-])ccc3O)C2=O)o1	11.9µM*	-84.4*	44.7µM*	56.2µM*	6.31µM*	11.2µM*
Cc1cc(NC(=O)CSc2ccc3nnc(-c4ccc(Cl)cc4)n3n2)no1	?	.	23.1%	-4.3%	22.4µM*	-4.1%
SMILES	PLK1 PBD inh	PI5P4Ka inh	HP1b binding inh	JMJD2A Tudor	G9a inh	BAZ2B block
COc1ccc(C(CNC(=O)CNC(=O)c2cccc(F)c2)N2CCOCC2)cc1 (stereo not drawn)	-3.4%	1.7	.	.	.	.
CN(C)CC(C)(C)CNC(=S)NCc1ccc2c(c1)OCO2	?	1.2	?	?	8.91µM*	44.7µM*
COc1ccc2cc(/C=C/C(=O)c3ccco3)c(Cl)nc2c1	.	.	.	.	50.1µM*	2.9%
COc1cc(/C=C/c2nc(C#N)c(NC3CCCCC3)o2)cc(OC)c1OC	.	.	-16.4%	-6.0%	-0.9%[59 µM]	?
CC(C)(C)N1C(=O)c2ccc(C(=O)O)cc2C1=O	2.3%	?	27.4%	-5.2%	55.5%[59 µM]	0.9%
COc1ccc(CC(=O)NNC(=O)c2cccs2)cc1OC	-7.7%	1.2	16.2%	31.6µM*	2.5%	-6.4%
CCOC(=O)c1c(NC(=O)COc2ccccc2OCC)sc2c1CC(C)(C)NC2(C)C	4.8%	1.7	-6.6%	-33.1%	?	-3.5%
O=C1/C(=C/c2ccc([N+](=O)[O-])cc2)C=C(c2ccccc2)N1c1ccc(O)cc1	-3.3%	.	?	?	?	10µM*
COc1cc(O)ccc1C1CC(=O)Nc2c1c(=O)nc(SCc1ccccc1C)n2C (stereo not drawn)	.	.	30.8%	-22.8%	1.6%[59 µM]	-21.6%
COc1cccc(OC)c1C(=O)Nc1ccc2c(c1)CCCN2S(=O)(=O)c1ccc(C)cc1	10.6µM*	-15.2	4.4%	?	-8.6%[0.501 µM]	-9.2%
c1ccc(C2Nc3cccc4cccc(c34)N2)cc1	26.7µM*	?	?	?	12.6µM*	?
CCOC(=O)c1c(C)[nH]c(C)c1S(=O)(=O)N1CCCC(C(=O)N2CCN(c3ccccc3F)CC2)C1 (stereo not drawn)	.	.	-14.1%	?	-0.6%[59 µM]	?
COc1ccc(C(=O)NCc2nnc(SCC(=O)NCCc3ccccc3)o2)cc1	?	-4.8	37.3%	-10.7%	.	-8.8%
O=C1CC(c2ccc3c(c2)OCCO3)Oc2ccccc21 (stereo not drawn)	8.44µM*	-0.2	29.6%	-23.6%	33.0%	-10.5%
Cc1cc(O)ccc1N/C=C(\C#N)c1nc2ccccc2o1	-2.7%	7.9	20.0%	-6.8%	38.0%[59 µM]	5.9%
NC(=O)NC(=O)COC(=O)CCCSc1nc2ccccc2s1	21.2µM*	4.7	6.3%	-3.7%[11.4 µM]	12.8%	-1.3%
